According to PubChem BioAssay (NCI):
Compounds without any hit were thinned out: in the full panel of roughly 83,000, 20% have a hit.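 Interpretation: 100, growth as untreated; towards 0, rising growth inhibition; 0, no net growth; 0 to -100, cell death. Compounds scoring below 10 were considered active.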 Activity calls are given as the source filed them.

These molecules were tested on MDA-MB-468 breast (assay: NCI-60 one-dose screen, 48 h (100 = growth as untreated, 0 = no growth, -100 = all killed)). Conditions: 10 µM unless noted.
OCC1OC(n2cnc3c(N/N=C\c4ccccn4)ncnc32)C(O)C1O (stereo unspecified) was tested, and the growth was -24% (active). For CC(C)CCc1nc2ccc(NCc3ccc(OCCN4CCC(C)CC4)cc3)cc2[nH]1, the growth was 65.6% (inactive). In the case of CC(=O)COc1ccc(Cl)cc1Cl, the growth is reported as 92.4% (inactive). For O=S(=O)(Nc1ccc(C2CC2)cc1)c1ccc(-c2cnc(C3CC3)o2)cc1, the growth was 18.4% (inactive). In the case of O=C1c2c(c3c4cc(Br)ccc4[nH]c3c3ccc4ccccc4c23)C(=O)N1CCN1CCNCC1, the growth is reported as 79.6% (inactive). COc1ccc(CN2CCc3c(Sc4ccccc4)nc(N)nc3C2=O)c(OC)c1 was tested, and the growth was 48.2% (inactive). For C#CC[C@H](N)C(=O)O, the growth was 101% [20 µM] (inactive). N#CC1C(C#N)C2c3ccccc3C=CN2C1C(=O)c1ccc(Br)cc1 (stereo unspecified) was tested, and the growth was 99.6% (inactive). With CCOc1ccccc1/C=N/N1CCCCCC1 the growth was 108% (inactive). For O=C(Nc1ccc(F)cc1)Nc1ccc(CCO)cc1, the growth was 105% (inactive). With C=C(C)[C@@H]1CC[C@]2(C(=O)O)CC[C@]3(C)[C@H](CC[C@@H]4[C@@]5(C)CCC(NC(=O)c6cccc(OC(C)=O)c6OC(C)=O)C(C)(C)[C@@H]5CC[C@]43C)[C@@H]12 (stereo partly specified) the growth was -5.31% (active).
